The supplement of paper PMC8285479
Counter-ions that a name gives are not always drawn. ± gives the standard deviation of the averaged measurements. Over roughly 1,900 compounds, “normalised cell viability (NPI; 0 = phenylarsine oxide control, 1 = DMSO control)” has its median near 1; the lowest 2% begin near 0.039. Only a selection was taken, and the lowest values are over-represented in it overall.

Test system: NCI-H1944
Test: normalised cell viability (NPI; 0 = phenylarsine oxide control, 1 = DMSO control) (fraction of DMSO control); NCI-H1944 is a non-small cell lung cancer line; higher = more viable cells (less compound toxicity)
Conditions: 6 days
[1] = glucocorticoid arm: hydrocortisone 2.75 uM co-treatment, compound 1 µM
[2] = glucocorticoid arm: hydrocortisone 2.75 uM co-treatment, compound 5 µM
[3] = glucocorticoid arm: hydrocortisone 2.75 uM pre-treated 2 days and continued, compound 1 µM
[4] = glucocorticoid arm: hydrocortisone 2.75 uM pre-treated 2 days and continued, compound 5 µM
[5] = glucocorticoid arm: vehicle, compound 1 µM
[6] = glucocorticoid arm: vehicle, compound 5 µM
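Further: CTB read-out in 384-well plates, triplicate wells, NPI normalised per plate against 1 µM phenylarsine oxide (0) and 0.1% DMSO (1) controls.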

Structure (SMILES) | normalised cell viability [1] | normalised cell viability [2] | normalised cell viability [3] | normalised cell viability [4] | normalised cell viability [5] | normalised cell viability [6]
CCCCCCCCCCCCCCCC(=O)OC(CC(=O)O)C[N+](C)(C)C (racemic) [Palmitoyl-DL-Carnitine chloride] | 1.02 ± 0.011 | 0.975 ± 0.014 | 1.013 ± 0.0058 | 0.863 ± 0.28 | 1.007 ± 0.0058 | 1.02 ± 0.02
CC(C=CC(=O)NO)=CC(C)C(=O)c1ccc(N(C)C)cc1 (stereo unspecified) [Trichostatin A (TSA)] | 0.0292 ± 0.0042 | -0.000733 ± 0.0048 | 0.937 ± 0.098 | 0.00269 ± 0.00055 | 0.00709 ± 0.0011 | 8.2e-05 ± 0.00089
Cc1ccc(C(=O)c2cc(/C=C/C(=O)NO)n(C)c2)cc1 | 1 ± 0.022 | 1.02 ± 0.02 | 1 ± 0.021 | 1.02 ± 0.017 | 0.9928 ± 0.0048 | 0.995 ± 0.022
CC(/C=C/C(=O)NO)=C\[C@@H](C)C(=O)c1ccc(N(C)C)cc1 [Trichostatin A] | 2.17e-05 ± 0.00056 | 0.000584 ± 0.0001 | 0.00474 ± 0.0016 | 0.00101 ± 0.0013 | -0.000312 ± 0.00084 | 0.000187 ± 0.00072
CN1CCC[C@@H]1c1cccnc1.Cc1ccc(C(=O)O[C@H](C(=O)O)[C@@H](OC(=O)c2ccc(C)cc2)C(=O)O)cc1 [(+)-Nicotine (+)-di-p-toluoyl tartrate] | 1.03 ± 0.015 | 1.02 ± 0.016 | 1.03 ± 0.01 | 1.03 ± 0.021 | 1.027 ± 0.0058 | 1.03 ± 0.015
CC1CN(S(=O)(=O)c2cccc3cnccc23)CCN1 (stereo unspecified) | 0.9777 ± 0.0078 | 0.966 ± 0.025 | 0.9933 ± 0.0051 | 1.01 ± 0.091 | 0.9757 ± 0.0074 | 0.9753 ± 0.0076
Oc1cc2c(c(Cl)c1O)CCNCC2c1ccccc1 (racemic) [(±)-6-Chloro-PB hydrobromide] | 1.007 ± 0.0058 | 1.04 ± 0.023 | 1.03 ± 0.015 | 1.05 ± 0.01 | 1.02 ± 0.01 | 1.02
O=C(c1ccc2c(c1)OCCO2)N1CCCCC1 | 1.005 ± 0.0092 | 1 ± 0.017 | 1.01 | 1 ± 0.017 | 0.9913 ± 0.0096 | 0.9947 ± 0.0021
O=C1O/C(=C/Br)CCC1c1cccc2ccccc12 (stereo unspecified) [Bromoenol lactone] | 1.02 | 1.02 ± 0.026 | 1.01 ± 0.01 | 1.02 | 0.998 ± 0.013 | 1.01
CCOC(=O)C1=CN(Cc2ccccc2)C=C(C(=O)OCC)C1c1ccccc1 | 0.995 ± 0.018 | 1.01 ± 0.026 | 1 ± 0.019 | 1.01 ± 0.021 | 0.993 ± 0.0059 | 1.003 ± 0.01
O=C(O)c1cc(O)c2ccc(Cl)cc2n1 [7-Chlorokynurenic acid] | 1.002 ± 0.0069 | 0.974 ± 0.0072 | 1.01 ± 0.015 | 0.9873 ± 0.0046 | 1.01 ± 0.01 | 0.997 ± 0.0036
N=C(N)NCCCCN [Agmatine sulfate] | 1.017 ± 0.0058 | 1 ± 0.025 | 1.003 ± 0.0058 | 1 ± 0.025 | 0.986 ± 0.012 | 0.997 ± 0.011
CC(C)C[C@H](NC(=O)[C@H](O)[C@H](N)Cc1ccccc1)C(=O)O [Epibestatin hydrochloride] | 1.003 ± 0.0064 | 0.9953 ± 0.004 | 0.9977 ± 0.004 | 0.9947 ± 0.005 | 0.9957 ± 0.0067 | 1.007 ± 0.0058
CC(C)C[C@H](NC(=O)[C@H](Cc1ccccc1)NC(=O)c1cnccn1)B(O)O [Bortezomib] | 0.281 ± 0.011 | 0.0356 ± 0.0084 | 0.669 ± 0.035 | 0.28 ± 0.054 | 0.00407 ± 0.00064 | 0.00157 ± 0.00063
CC(C)C[C@H](NC(=O)[C@H](Cc1ccccc1)NC(=O)c1cnccn1)B(O)O [Bortezomib (Velcade)] | 0.352 ± 0.024 | 0.0578 ± 0.0037 | 0.677 ± 0.016 | 0.351 ± 0.042 | 0.00826 ± 0.0011 | 0.000986 ± 0.0007
CC(C)C[C@H](NC(=O)[C@@H](O)[C@H](N)Cc1ccccc1)C(=O)O [Bestatin hydrochloride] | 0.996 ± 0.0046 | 1.02 ± 0.011 | 0.989 ± 0.01 | 1.02 ± 0.033 | 0.979 ± 0.012 | 0.9903 ± 0.0015

Structure (SMILES) | normalised cell viability [1] | normalised cell viability [2] | normalised cell viability [3] | normalised cell viability [4] | normalised cell viability [5] | normalised cell viability [6]
C#C[C@]1(O)CC[C@H]2[C@@H]3CCC4=Cc5oncc5C[C@]4(C)[C@H]3CC[C@@]21C [Danazol] | 0.998 ± 0.001 | 1 ± 0.021 | 0.991 ± 0.022 | 1.01 ± 0.027 | 1.007 ± 0.0058 | 1.013 ± 0.0058
C[C@]12CC[C@H](O)CC1=CC[C@@H]1[C@@H]2CC[C@]2(C)C(c3cccnc3)=CC[C@@H]12 [Abiraterone] | 1.043 ± 0.0058 | 1.18 ± 0.023 | 1.05 | 1.11 ± 0.025 | 0.848 ± 0.021 | 1.05 ± 0.011
O=C(NCCCNc1nc(Nc2cccc(NC(=O)N3CCCC3)c2)ncc1I)c1cccs1 | 0.9797 ± 0.0095 | 0.993 ± 0.027 | 0.9587 ± 0.0025 | 1.05 ± 0.017 | 0.71 ± 0.01 | 0.3133 ± 0.0023
c1ccc2c(-c3cnn4cc(-c5ccc(N6CCNCC6)cc5)cnc34)ccnc2c1 | 1.043 ± 0.0058 | 0.832 ± 0.14 | 1.04 ± 0.01 | 1.09 ± 0.021 | 1.01 ± 0.011 | 0.0214 ± 0.0048
Nc1ncnc2c1nc(Br)n2C1OC2COP(=O)(O)O[C@@H]2C1O (stereo partly specified) [8-Bromo-cAMP sodium] | 0.9863 ± 0.004 | 0.901 ± 0.017 | 0.983 ± 0.001 | 0.96 ± 0.016 | 0.9617 ± 0.0067 | 0.9647 ± 0.0093
Cc1nn(-c2ccccc2)c(C)c1C=NN1CCN(Cc2ccccc2)CC1 | 1.01 ± 0.01 | 0.991 ± 0.05 | 1.02 ± 0.011 | 0.9927 ± 0.0078 | 0.9987 ± 0.0023 | 0.996 ± 0.013
CNC(CC(=O)O)C(=O)O [NMDA (N-Methyl-D-aspartic acid)] | 1.006 ± 0.0069 | 1.03 ± 0.037 | 1.01 ± 0.032 | 1.01 ± 0.013 | 1.003 ± 0.0058 | 0.9973 ± 0.0025
FC(F)(F)c1cc(COC2CCCNC2c2ccccc2)cc(C(F)(F)F)c1 [L-733,060 hydrochloride] | 0.9863 ± 0.0067 | 0.843 ± 0.034 | 1 ± 0.014 | 0.993 ± 0.076 | 0.9957 ± 0.0067 | 0.928 ± 0.076
N/C(=N\C(=O)c1nc(Cl)c(N)nc1N)NCc1ccc(Cl)c(Cl)c1 [3',4'-Dichlorobenzamil hydrochloride] | 0.99 ± 0.0089 | 0.0646 ± 0.03 | 0.998 ± 0.013 | 0.862 ± 0.014 | 0.98667 ± 0.00058 | 0.0118 ± 0.0064
N=C(N)NC(=O)c1nc(Cl)c(N)nc1N [Amiloride hydrochloride] | 0.9737 ± 0.006 | 0.966 ± 0.023 | 0.991 ± 0.0052 | 0.992 ± 0.025 | 0.9947 ± 0.0084 | 1.003 ± 0.0064
N/C(=N\C(=O)c1nc(Cl)c(N)nc1N)NCc1ccccc1 [Benzamil hydrochloride] | 1.023 ± 0.0058 | 1.04 ± 0.01 | 1.03 ± 0.011 | 1.05 ± 0.028 | 0.9897 ± 0.0045 | 1.02 ± 0.016
CCCCCCCCCCCCCCCCCC(=O)NCC(COP(=O)([O-])OCC[N+](C)(C)C)OCC (racemic) [rac-2-Ethoxy-3-octadecanamido-1-propylphosphocholine] | 1.017 ± 0.0058 | 1.04 ± 0.011 | 1.01 ± 0.011 | 1.04 ± 0.021 | 0.9997 ± 0.0091 | 1.002 ± 0.0067
CCCCOc1cc(CC2CNC(=O)N2)ccc1OC (stereo unspecified) | 1.01 ± 0.01 | 1.01 ± 0.021 | 1.01 ± 0.011 | 1.01 ± 0.021 | 1.013 ± 0.0058 | 1.013 ± 0.0058
COC(=O)C[C@](O)(CCCC(C)(C)O)C(=O)O[C@@H]1C(OC)=C[C@]23CCCN2CCc2cc4c(cc2[C@H]13)OCO4 [Omacetaxine mepesuccinate] | 0.00277 ± 0.001 | 1.08 ± 0.026 | 0.0391 ± 0.002 | 1.03 ± 0.021 | 0.00151 ± 0.00092 | 1.017 ± 0.0058
O=c1[nH]c2cc(Cl)c(Cl)cc2[nH]c1=O [6,7-Dichloroquinoxaline-2,3-dione] | 1.01 ± 0.011 | 1.04 ± 0.011 | 1.003 ± 0.0061 | 1.04 ± 0.021 | 0.989 ± 0.007 | 1.002 ± 0.0068
